# Source: PubChem BioAssay (National Center for Advancing Translational Sciences (NCATS))
# D3 antag: D3 dopamine receptor (human) antagonism; D3R cells, DiscoveRx beta-arrestin luminescence, antagonist mode; hits give low values; hit rate 2.5% among 360,000; max response, negative = inhibition, %; in the data active = max response below about -50%; inconclusive = no clear call, values can overlap the other calls; note: % is set by controls: 0 for no effect and ±100 for the full control effect
# Target sequence (P35462 whole entry, looked up): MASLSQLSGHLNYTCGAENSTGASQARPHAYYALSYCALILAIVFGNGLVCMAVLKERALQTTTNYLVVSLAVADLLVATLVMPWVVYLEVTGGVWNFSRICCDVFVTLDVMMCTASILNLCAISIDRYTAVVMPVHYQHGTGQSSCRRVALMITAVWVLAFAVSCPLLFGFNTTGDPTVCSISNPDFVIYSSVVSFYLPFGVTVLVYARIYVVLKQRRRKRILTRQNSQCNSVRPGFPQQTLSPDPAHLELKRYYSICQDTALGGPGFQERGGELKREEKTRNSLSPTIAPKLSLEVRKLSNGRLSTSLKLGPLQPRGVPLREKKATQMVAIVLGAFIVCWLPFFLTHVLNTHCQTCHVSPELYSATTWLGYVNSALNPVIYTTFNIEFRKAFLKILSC
#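 Cells expressing the human receptor were seeded at 1500 cells/well, incubated overnight at 37 degrees C in 5% CO2, then exposed to library compounds with dopamine controls for 90 minutes at 37 degrees C before luminescent detection.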
# BCR signal inh: chronic active BCR signaling inhibition; ABC-DLBCL IkBa-CBG/CBR reporter, luminescence ratio, 4 h; hit rate 0.05% among 340,000; Potency, µM (doses to about 46.1 µM), without a hit: at the highest dose activity change, negative = inhibition, usual class: inhibitors; AID 493014; active = well fitted inhibition curve with a large enough effect in the signal ratio, with a control signal flat, not every such curve was filed as active; inconclusive = small, poorly fitted or top-dose-only effect, or effect the other way, or a change in a side signal; the % refers to the signal ratio;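 note: potency is the fitted concentration of half-maximal effect; plate controls were basal doxycycline-induced cells for no effect and cells given 10 µM MG132 for full effect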
#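 TMD8 ABC-DLBCL cells carrying doxycycline-inducible green luciferase fused to IkappaBalpha plus unfused red luciferase were exposed to compounds (up to 46 uM) for 4 hrs at 37C. Activity came from the overlap-corrected green/red luminescence ratio.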
# D3 ag: activates the human D3 dopamine receptor. P35462. D3R DiscoveRx beta-arrestin cells, luminescence, 90 min. max activation, %. hit rate 0.58% among 410,000. AID 652048; in the data active = max activation above about 30%; note: 0% is about no effect
#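 Cells at 1500/well, incubated overnight, then treated with pinned compounds (dopamine as control) for 90 min at 37 degrees C. DiscoveRx reagent added for 30 - 60 minutes at room temperature; luminescence read.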
# D1 potentiator: potentiators of human D1 dopamine receptor. HEK293 TREx D1 cells, calcium flux, dopamine EC20 potentiation. potentiation, % at 10 µM. hit rate 0.036% among 360,000; in the data active = potentiation above about 30%; note: 0% is about no effect
# D1 ag: agonists of human D1 dopamine receptor. P21728. HEK293 T-REx D1 cells, calcium flux, agonist mode. activation, % at 2 µM. hit rate 1% among 360,000. AID 504660; in the data active = activation above about 30%; note: 0% is about no effect
#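 Inducible HEK293 T-REx D1 cells, force-coupled to calcium signalling, were plated at 4000 cells/well with tetracycline and held overnight at 30 C. After no-wash calcium dye loading, compound-evoked calcium rise over 180 s flagged agonists.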
# D1 antagonist: blocks dopamine activation of the human D1 receptor. AID 504652. HEK293 TREx D1 cells, calcium flux, dopamine EC80; hits give low values. activity change, negative = inhibition, % at 10 µM. hit rate 3.2% among 360,000; in the data active = activity change below about -30%; note: % is set by controls: 0 for no effect and ±100 for the full control effect
#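 Inducible Hek293 Trex D1 cells (tetracycline, overnight, 30 C). Calcium dye 30–90 min RT. Antagonist mode: EC80 dopamine added after 180 s compound read.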
# Numbers without * were called inactive; u = inconclusive; x = not tested or not shown; ! = a repeat was not active. An excerpt weighted towards active compounds, which were near 6% of everything screened.
SMILES,D3 antag,BCR signal inh,D3 ag,D1 potentiator,D1 ag,D1 antagonist
COc1ccc(N2CCN(C(=O)COC(=O)CC(NC(N)=O)c3ccc(Cl)cc3)CC2)cc1 (stereo not given),5,x,0,x,x,x
Cc1ccc(S(=O)(=O)N2CCN(CC3CC4C=CC3C4)CC2)cc1 (stereo not given),-25,8%,-8,-7,0,3
CSc1ccc(CN2CCC(C)(Oc3cccc(F)c3)C2)cc1 (stereo not given),-92*,x,-22,x,x,x
COc1cccc(CN2CCN(CCc3ccccc3)C(CCO)C2)c1OC (stereo not given),-9,-1%,-6,-2,2,-9
COc1ccccc1/C=C/CN1CCCCC1,u,-5%,-9,-2,6,-13
CC(c1ccccc1)C(CC(=O)O)C(=O)NC1CCCCC1 (stereo not given),24,-3%,4,-4,1,-31*
C=Cc1c(C)c2cc3[nH]c(cc4nc(cc5nc(cc1[nH]2)C(C)=C5CCC(=O)O)C(CCC(=O)O)=C4C)c(C)c3C=C,4,u,36*!,-7,-1,18
COC(=O)Cc1ccc(OC2(C)CCN(Cc3csc4ccccc34)C2)cc1 (stereo not given),-86*,x,-25,x,x,x
CC(C)C[C@H]1CNC(=S)N1CC1CCN(CCCC2CCCC2)CC1,-63*,x,-44,x,x,x
CCCCN1CCC(CN2C(=S)NC[C@@H]2CC(C)C)CC1,-80*,x,-46,x,x,x
C#CCOCCOCCOCCNc1nc(N2CCN(C(=O)[C@H](CCCCN)n3cc([C@@H](N)C(C)CC)nn3)CC2)nc(N2CCN(C(=O)[C@H](Cc3cc4ccccc4[nH]3)n3cc([C@@H](N)CC(C)C)nn3)CC2)n1 (stereo not given in full),-18,-14%,-9,5,-4,2
Cc1ccc(NC(=O)CN2CCc3ccccc3C2)cc1F,-85*,0%,-36,-2,0,8
Cn1c(=S)c2[nH]c(SCCN)nc2n(C)c1=O,-7,x,3,x,x,x
CCN(CC)CCNC(=O)c1ccc(NC(=O)c2ccc(S(=O)(=O)N3CCCC3)cc2)cc1,7,x,-5,x,x,x
O=C(CSc1nc(-c2ccccc2)nc2c1CCCC2)c1ccc(F)cc1,x,x,7,3,2,2
CC(C)Oc1ccc(/C=C/C(=O)NCC2COc3ccccc3O2)cc1 (stereo not given),3,u,-11,-1,7,-91*
CC1CCCN(C(=O)CSc2nnc3n(C4CCCC4)c(=O)c4ccccc4n23)C1 (stereo not given),32,24%,47*,-4,0,7
Cc1ccccc1N1CCN(Cc2c[nH]c3ccccc23)CC1,-86*,1%,-26,-7,19,-2
Nc1nc2c(ncn2[C@H]2C[C@H](O)[C@@H](CO)O2)c(=O)[nH]1,0,-12%,-8,-5,1,-30*
O=C(OCc1nnc(-c2ccccc2)o1)c1ccc(Cl)cc1,-16,-4%,0,-1,8,-16
COc1ccc(C(=O)CN(Cc2ccccc2)C2=NCCS2)cc1,0,-6%,-38,4,10,23
COc1ccc(C(=O)O)cc1S(N)(=O)=O,-60*,-3%,-12,0,6,17
Cc1ccc(-c2csc(NC(=O)/C=C/c3cccs3)n2)cc1C,0,16%,-3,-4,3,-79*
CC1CN(CCOCCSc2ccccc2)CC(C)O1 (stereo not given),-67*,u,-4,5,3,12
CCOc1ccc(-c2nnc3ccc(SC(C)C)nn23)cc1,0,-12%,3,-3,2,-42*
SMILES,D3 antag,BCR signal inh,D3 ag,D1 potentiator,D1 ag,D1 antagonist
CC(C)(CCl)C(=O)Nc1ccc(OC(F)(F)F)cc1,22,u,6,-5,9,-11
NC(=O)CC[C@@H]1NC(=O)[C@@H]2CCCN2C(=O)c2cc([N+](=O)[O-])cc(I)c2NCCC[C@@H](C(N)=O)NC1=O,2,0%,44*,-5,-2,4
CN(C)c1ccc(/C=C2\N=C(c3ccc(Cl)c([N+](=O)[O-])c3)NC2=O)cc1,u,-8%,-13,-3,35*,-2
CC1CC(C)CN(S(=O)(=O)c2cccc(C(=O)N3CCN(c4ccc(F)cc4)CC3)c2)C1 (stereo not given),-12,7%,-5,6,5,-2
CCOc1cc(NC(=O)CCl)c(OCC)cc1NC(=O)CCl,-13,14µM*,2,-1,0,13
COc1ccc(C2CC(c3cccs3)=NN2c2ccc(C=O)cc2)cc1 (stereo not given),3,u,6,17,244*,-62*
COc1ccc(Cl)cc1NC(=O)NCCN1CCCCC1,u,-1%,-14,-2,5,19
Cc1ccc(S(=O)(=O)CCC(=O)OCC(=O)c2cc(C)ccc2C)cc1,4,8%,-6,5,0,8
CC1(C(=O)NS(=O)(=O)c2cccc(Cl)c2)CCN1C(=O)Cc1ccc(-c2ccccc2)cc1 (stereo not given),-8,x,3,x,x,x
CCN(c1ccccc1)S(=O)(=O)c1ccc(OC)c(NC(=O)CNCCc2ccccc2)c1,0,u,-16,-13,22,-33*
Cc1ccc(CNC(=O)C2COc3ccccc3C2)cc1 (stereo not given),x,x,-11,-2,4,-14
Cc1cccc(NC(=O)CSc2cn(CC(=O)N3CCC(C)CC3)c3ccccc23)c1C,x,x,-18,0,1,23
Cc1c(-c2ccc(O)cc2)n(Cc2ccc(OCCN3CCCCCC3)cc2)c2ccc(O)cc12,x,x,-25,x,x,x
CSc1ccc(CNC(=O)c2sc3ncnc(N(C)C4CCCCC4)c3c2C)cc1,x,14%,-19,-3,2,-15
CC(C)c1nnc(NC(=O)c2nc(S(=O)(=O)Cc3ccccc3F)ncc2Cl)s1,-51*,u,-6,-1,2,0
Cc1ccccc1CNC(=O)Cn1ncn2nc(-c3cccs3)cc2c1=O,x,x,7,0,7,-36*
CC1(C(=O)NS(=O)(=O)c2ccc3c(c2)CCO3)CCN1C(=O)COc1ccc(Cl)cc1 (stereo not given),18,x,1,x,x,x
CCc1c(C2(O)CCCCC2)[nH]c2cc(C(F)(F)F)ccc12,-8,24%,-24,0,32*,12
O=C(O)CCCCCN1C(=O)/C(=C/c2cn(-c3ccccc3)nc2-c2cccs2)SC1=S,15,x,-11,x,x,x
COc1ccc(C2=NCCn3nc4ccccc4c32)cc1,0,u,-23,-3,0,-45*
COc1ccc2ccc(OC)c(/C=N/NC(=O)c3cc4ccccc4o3)c2c1,-87*,x,-8,x,x,x
Cc1ccc(C(=O)OCC(=O)c2c[nH]c3ccccc23)cc1,12,-3%,-2,-4,3,-1
CCCCC(=O)Nc1nnc(S(=O)(=O)N(C)Cc2ccc(Cl)cc2)s1,x,x,5,-1,1,6
COc1ccc2nc(NC(=O)CN3CCN(C)CC3)sc2c1,-59*,0%,3,-1,3,-5
